In PubChem BioAssay AID485344 (National Center for Advancing Translational Sciences (NCATS), 2010):
Several values for one entry are separate records, joined by “and”; a condition that tells them apart may be missing. Equal entries are not always repeated. Hit rate of the full screen: of about 340,000 compounds, about 6,900 (2%) were called active. Rule as the data show it: active = inhibition above about 30%; inactive = below that, where a call was filed. For the sample, actives were picked, then their nearest neighbours and some compounds at random. A structure can be active in one record and inactive in another.

Target: D(2) dopamine receptor (Homo sapiens) (UniProt P14416)
Sequence (P14416 whole entry, looked up): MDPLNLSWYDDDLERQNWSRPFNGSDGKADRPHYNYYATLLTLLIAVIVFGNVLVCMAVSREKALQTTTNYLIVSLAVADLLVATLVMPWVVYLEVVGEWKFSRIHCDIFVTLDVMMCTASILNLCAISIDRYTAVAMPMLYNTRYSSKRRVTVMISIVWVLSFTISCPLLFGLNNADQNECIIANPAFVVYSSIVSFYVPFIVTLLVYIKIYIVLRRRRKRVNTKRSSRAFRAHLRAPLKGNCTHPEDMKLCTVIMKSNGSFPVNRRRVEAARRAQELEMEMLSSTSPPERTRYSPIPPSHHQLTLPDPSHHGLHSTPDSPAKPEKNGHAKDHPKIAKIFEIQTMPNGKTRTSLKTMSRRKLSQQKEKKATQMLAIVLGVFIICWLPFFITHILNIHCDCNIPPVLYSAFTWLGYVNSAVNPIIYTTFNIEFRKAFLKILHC
Assay: HTS Assay for Allosteric Antagonists of the Human D2 Dopamine Receptor: Primary Screen for Antagonists; also: 0% is about no effect
Details: HEK293 TREx D2 cells, calcium flux, dopamine EC80; at 10 µM; stronger effect = higher value
How it was run: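 Calcium mobilization kinetics were recorded at 1 s intervals in tetracycline-induced HEK293 T-REx D2 cells, first for 180 s after compound addition and then 180 s after EC80 dopamine.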

Row | SMILES | inhibition
1 | CCCCN(C(=O)c1nn(C)c(=O)c2ccccc12)c1c(N)n(CCC)c(=O)[nH]c1=O | -7.93% (inactive)
2 | Cc1ccc(Cl)cc1NC(=O)COC(=O)CC(C)(C)C | 40.7% (active)
3 | O=C(CNC(=O)c1ccc2ccccc2c1)Nc1ncccc1O | 6.52% (inactive)
4 | O=C(CSc1nnc(CN2CCCC2)n1-c1ccc(F)cc1)c1ccc2c(c1)OCO2 | 8.14% (inactive)
5 | COc1ccc(C)cc1NC(=O)c1cc(-c2ccccc2)nc2c1cnn2C(C)C | 5.18% (inactive)
6 | CC(=C/c1ccccc1)/C=N/NC(=O)c1cc(C)oc1C | 36.9% (active)
7 | Cc1nc2ccccc2c(=O)n1NC(=O)c1ccccc1 | -7.6% (inactive)
8 | Cc1c(CN2CCCC(C(=O)c3cccc(Cl)c3)C2)c(=O)n(-c2ccccc2)n1C (centres undefined) | -0.0762% (inactive)
9 | O=C(NC1CCN(Cc2ccccc2)CC1)c1c(F)cccc1F | 24.1% (inactive)
10 | COc1ccccc1CNC(=O)COC(=O)c1sc(C)nc1C | 16.2% (inactive)
11 | Cn1c(-c2ccc(C(F)(F)F)cc2)cc2onc(-c3ccccc3)c2c1=O | 8.4% (inactive)
12 | Cn1c(=O)[nH]c(=O)c2c1nc(CN1CCN(c3ccccc3F)CC1)n2CCc1ccccc1 | 46.1% (active)
13 | CCC(C)(C)NC(=O)CN(C(=O)C(=O)Nc1ccc2c(c1)OCCO2)C(C)(C)CC | -4.87% (inactive)
14 | Nc1c(N(CCCO)C(=O)C2CCCC2)c(=O)[nH]c(=O)n1Cc1ccccc1 | 10.6% (inactive)
15 | CC(=O)N1c2ccc(S(=O)(=O)NCCC(=O)N(C)C3CCCCC3)cc2CC1C (centres undefined) | -4.33% (inactive)
16 | Cc1cccc(-n2c(Cc3cc(=O)[nH]c(=O)[nH]3)nnc2SC(C)C)c1 | -16% (inactive)
17 | O=C(CN1CCc2ccccc2C1)Nc1cccc(S(=O)(=O)N2CCOCC2)c1 | -6.15% (inactive)
18 | O=S(=O)(c1ccc(SCc2ccc(Br)cc2)nc1)N1CCOCC1 | -7.49% (inactive)
19 | CC(=O)c1ccc(S(=O)(=O)Nc2ccc(-c3ccc4nncn4n3)cc2)cc1 | 12.5% (inactive)
20 | COc1ccccc1N1CC(C(=O)NCCN2C(=O)S/C(=C\c3cccnc3)C2=O)CC1=O (centres undefined) | 4.67% (inactive)
21 | COC(=O)c1ccc(C)c(NC(=O)C2CC(=O)N(C3CCCC(C)C3C)C2)c1 (centres undefined) | 25.8% (inactive)
22 | COc1ccc(Cl)cc1NC(=O)NC(C)C(C)(C)C (centres undefined) | 34.2% (active)
23 | O=C(Oc1ccc(Br)cc1)c1cccnc1 | 38.5% (active)

Row | SMILES | inhibition
24 | Cc1nc(N)nc(SCc2ccc([N+](=O)[O-])cc2)c1N | 12.4% (inactive)
25 | Cc1cc(C)cc(C(=O)NCC(=O)OCC(=O)N2CCCCC2)c1 | 1.51% (inactive)
26 | CCCn1cc(SCC(N)=O)c2ccccc21 | 31.1% (active)
27 | COc1cccc(N2CCN(CC(=O)Nc3ccnn3C3CCCC3)CC2)c1 | 19.5% (inactive)
28 | CCOC(=O)N1CCC(NC(=O)COc2cc(=O)n(C)c3ccccc23)CC1 | 7.2% (inactive)
29 | COc1ccc(-c2c(C#Cc3ccccc3)c3ccccc3n2C)cc1 | 9.11% (inactive)
30 | C#CCOCCOCCOCCNc1nc(N2CCN(C(=O)CCCCCCCCCCNC(=O)Cn3cc(CCCCCN)nn3)CC2)nc(N2CCN(C(=O)CCCCCCCCCCNC(=O)[C@H](CO)n3cc(CCCSC)nn3)CC2)n1 | 1.73% (inactive)
31 | O=C(Nc1ccc(F)cc1)N1CCN(c2ccc(F)cc2)CC1 | -1.72% (inactive)
32 | O=C(c1ccc(OC2CCN(C/C=C/c3ccc(F)cc3)CC2)cc1)N1CCCCC1 | 26.2% (inactive)
33 | CCOc1ccc(CCNC(=O)COC(=O)CCS(=O)(=O)c2ccc(C)cc2)cc1OCC | -15.8% (inactive)
34 | CC(NC(=O)c1ccccc1F)c1cccc2ccccc12 (centres undefined) | 10.4% (inactive)
35 | CC(=O)Nc1ccc(NC(=O)CCN2C(=O)C3CC=CCC3C2=O)cc1 (centres undefined) | 16.4% (inactive)
36 | CC(=O)N(C)c1ccc(NC(=O)Nc2cccc3ccccc23)cc1 | 11.1% (inactive)
37 | COc1cc(OC)cc(-c2c(-c3cccs3)c3cc(-c4ccc(OC)cc4F)ccc3n2C)c1 | -3.09% (inactive)
38 | CCN1CCN(CCCCOc2ccccc2F)CC1 | 3.79% (inactive)
39 | CS(=O)(=O)c1ccc2nc(NC(=O)C3CCCCC3)sc2c1 | 30.6% (active)
40 | CCc1nnc(NC(=O)CCCSc2nc3ccccc3[nH]2)s1 | -10.6% (inactive)
41 | O=C(NNC(=S)NCc1ccco1)C(c1ccccc1)c1ccccc1 | -2.47% (inactive)
42 | COc1ccccc1CC(=O)Nc1ccc(S(=O)(=O)N2CCCC2)cc1 | 39.2% (active)
43 | COc1ccc(C(=O)OC(C)C(=O)NC2CCCC2)cc1S(=O)(=O)N1CCOCC1 (centres undefined) | -6.41% (inactive)
44 | CCCS(=O)(=O)N1CCCC(C(=O)N2CCN(c3ccccc3)CC2)C1 (centres undefined) | 6.48% (inactive)
45 | Cc1ccc(S(=O)(=O)N2CCOCC2)cc1NC(=O)COC(=O)c1cnccn1 | -7.64% (inactive)
46 | C/C(=N\NC(=S)NCc1ccccc1)C1CCCCC1 | -10.6% (inactive)

Row | SMILES | inhibition
47 | CCN(CC(=O)NCc1cccs1)C(=O)/C=C/c1ccc(C)cc1 | 0.23% (inactive)
48 | COc1ccc(Cc2nnc(NC(=O)c3cc(OC)c(OC)c(OC)c3)s2)cc1OC | 34.9% (active)
49 | CCOc1ccc(NC(=O)Nc2ccc(N(C)C(C)=O)cc2)cc1 | 31.6% (active)
50 | CCN1CCN(C(=O)Cn2nc(C)n3c(cc4c(OC)cccc43)c2=O)CC1 | 35.3% (active)
51 | O=C(NCCCn1ccnc1)c1cc(-c2ccccc2)on1 | 7.61% (inactive)
52 | O=S(=O)(Nc1ccc2nc(N3CCOCC3)sc2c1)c1ccccc1 | -2.59% (inactive)
53 | CC1CCN(C(=O)COC(=O)c2cc(=O)[nH]c3ccccc23)CC1 | -0.452% (inactive)
54 | COc1cc2ccccc2cc1C(=O)Nc1ccncc1 | 5.03% (inactive)
55 | CN(C)S(=O)(=O)c1ccc(C(=O)NCC2(N3CCOCC3)CCCCC2)cc1 | 8.22% (inactive)
56 | O=C(Nc1ncccc1O)c1ccc(S(=O)(=O)N2CCCC2)cc1 | -6.12% (inactive)
57 | Cc1cc(OCCCN2CCN(Cc3ccccc3)CC2)ccc1[N+](=O)[O-] | -14.3% (inactive)
58 | COc1ccc(OCCCCN2CCC(C)CC2)cc1 | 7.68% (inactive)
59 | COC(=O)c1ccc(CN2CCC(CO)(Cc3ccc(OC)cc3)CC2)cc1 | 63.2% (active)
60 | CCNc1c(NS(=O)(=O)c2ccc(C3CCCCC3)cc2)c(=O)oc2ccccc12 | 16.7% (inactive)
61 | CCN(CC)S(=O)(=O)c1ccc2[nH]c(=O)cc(C(=O)N(C)C3CCS(=O)(=O)C3)c2c1 (centres undefined) | -4.37% (inactive)
62 | CCc1ccc(N2CC(C(=O)N3CCCCCC3)CC2=O)cc1 (centres undefined) | -11.6% (inactive)
63 | COc1ccc(CNC(=O)C(NS(=O)(=O)c2cccc3nsnc23)C(C)C)cc1 (centres undefined) | 7.26% (inactive)
64 | Cc1ccc(-c2nn(-c3ccccc3)cc2C(=O)NCCCN2CCCC2=O)cc1 | -11.6% (inactive)
65 | COc1ccc(Cl)cc1NC(=O)CN(C)CC(=O)Nc1ccc2c(c1)OCO2 | -18.1% (inactive)
66 | COc1ccccc1Nc1nnc(SC(C)C(=O)NC2CC2)s1 (centres undefined) | -7.77% (inactive)
67 | COCCCNC(=O)C1CC(=O)N(c2ccc(C)cc2)C1 (centres undefined) | -5.47% (inactive)
68 | Cc1csc2nc(COC(=O)c3cccc(N(C)C)c3)cc(=O)n12 | -21.3% (inactive)
69 | CCc1nn(CCCN2CCN(c3cccc(Cl)c3)CC2)c(=O)n1CCOc1ccccc1 | 10.2% (inactive) and 47% (active)

Row | SMILES | inhibition
70 | CCOc1cc2[nH]c(=O)n(Cc3ccc(C(=O)NCCCN4CCCC4=O)cc3)c(=O)c2cc1OCC | 9.71% (inactive)
71 | C[C@H]1[C@H]2c3nc4ccccc4n3C[C@H]1ON2C1CCCCC1 | 31% (active)
72 | Cc1cccc(N2CCN(C(=O)c3cccc(N4C(=O)C5C6C=CC(C6)C5C4=O)c3)CC2)c1C (centres undefined) | -3.04% (inactive)
73 | COc1ccccc1OCC(O)CN1CCOCC1 (centres undefined) | 3.41% (inactive)
74 | Cc1ccc(NC(=O)Nc2cc(-c3ccccc3)nn2C)cc1Cl | -13.2% (inactive)
75 | COc1ccc(CN2CCC(c3nc4ccc(Cl)cc4[nH]3)CC2)cc1 | 59.7% (active)
76 | C=CCN(CC=C)CCOc1ccccc1[N+](=O)[O-] | 6.41% (inactive)
77 | COCCn1c(C)cc(C(=O)CSc2nnc(C3CC3)n2C2CC2)c1C | -24.6% (inactive)
78 | O=C(CSc1nc2ccccc2c(=O)n1CCCO)NC1CC1 | -4.48% (inactive)
79 | O=C1C=C(c2cc(C(F)(F)F)cc(C(F)(F)F)c2)C[C@@H](c2ccc3c(c2)OCO3)C1 | 8.46% (inactive)
80 | COC(c1ccccc1)c1nnc(CCC(=O)N2CCN(CCOc3ccccc3)CC2)o1 (centres undefined) | -8.4% (inactive)
81 | Cc1cc(Br)ccc1NC(=O)CN(C)C(=O)CN1C(=O)NC2(CCCC2)C1=O | 7.4% (inactive)
82 | Cc1cc(S(=O)(=O)NC2CCCCC2)ccc1OCC(=O)NCc1cccnc1 | -3.46% (inactive)
83 | CCn1c(=O)cc(OCC(=O)NCCCN2CCN(c3cccc(Cl)c3)CC2)c2ccccc21 | 78.9% (active)
84 | CC(C)N(C(=O)CN1CCN(S(=O)(=O)c2ccc(Br)s2)CC1)C(C)C | -1.58% (inactive)
85 | O=[N+]([O-])c1ccccc1OCCCCN1CCCCC1 | 93.9% (active)
86 | COc1cccc(CNS(=O)(=O)c2ccc3c(c2)CC(C)N3C(C)=O)c1 (centres undefined) | -5.54% (inactive)
87 | O=C(COC(=O)c1ccccc1SCC(=O)N1CCCC1)Nc1ccccc1OC(F)F | -3.18% (inactive)
88 | CCOC(=O)C(=O)Nc1nc(-c2ccccc2)c(CC)s1 | 8.31% (inactive)
89 | Cc1ccc(NC(=O)Cc2nc(COC(=O)C(C)NS(=O)(=O)c3ccc(C)cc3)cs2)cc1 (centres undefined) | 2.42% (inactive)
